Sa helicase inh – S. aureus DNA helicase inhibition; purified S. aureus helicase, fluorescence unwinding assay; inhibition, % (concentration not given with the values); 120,000 tested, 0.05% active; in the data active = inhibition above about 25%, passing the limit was not always enough;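 also: 0% = mean of negative control wells and 100% = mean of positive control wells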
Sa growth inh – S. aureus growth inhibition. S. aureus RN4220 growth, OD600, 20 h, 42 °C; active compounds read low. 170,000 tested, 0.53% active. AID 720641. relative growth, % (test concentration not listed);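 active = relative growth at most 50% at the other temperature and 20+ points below 30 °C, or under 10% at both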
* marks the source's active call; other numbers are inactive results; / = no result given; ! = not confirmed by another sample. A selection: hits, their analogues and other compounds. The true share with any hit is near 0.52%.

SMILES	Sa helicase inh	Sa growth inh
CCc1oc2ccccc2c1C(=O)CCN1CCCCC1	15.0	41.5*
COC(=O)c1c(NC(=O)c2ccc(S(=O)(=O)N3CCCCC3C)cc2)sc2c1CCN(C)C2 (stereo not given)	5.0	98.7
O=C(COc1ccccc1F)Nc1nc(-c2cccs2)c(NC(=O)c2ccccc2)s1	11.0	99.6
CCC(=O)Nc1nc2ccccc2s1	-14.0	89.5
O=C(NCc1cccnc1)/C(=C\c1cccc(Oc2ccccc2)c1)S(=O)(=O)c1ccccc1	17.0	-1.3*
CC1=C(C(=O)O)N2C(=O)[C@@H](NC(=O)[C@H](N)c3ccccc3)[C@H]2SC1	/	91.9
O=C(CCN1C(=O)c2ccccc2C1=O)Oc1ccc(Cl)cc1	4.0	114.1
CC(C)c1cccc(C(C)C)c1N1C(=O)C=CC1=O	/	6.7*
Oc1c(I)cc(Cl)c2cccnc12	10.0	1.3*!
COC(=O)C1=C(C)NC(=O)C1(NS(=O)(=O)c1ccc(C)cc1)C(F)(F)F (stereo not given)	4.0	72.3
C=C1N(C)c2ccc(NC(=O)c3ccccc3)cc2C1(C)C	-5.0	8.3*
COc1ccc(C(c2ccc3cccnc3c2O)N2CCOCC2)cc1 (stereo not given)	18.0	8.8*
Oc1c(C(c2cccs2)N2CCCCC2)ccc2cccnc12 (stereo not given)	10.0	8.1*
C[N+](C)(CCOc1ccccc1)Cc1ccccc1 (tested in a mixture with another compound)	9.0	83.4
N#C/C(C(N)=O)=C1/C(=O)Nc2ccc(Br)cc21	12.0	9.1*
O=C1CCC(=O)N1N1C(=O)c2ccccc2C1=O	3.0	108.2
O=C(NCCN1CCOCC1)Nc1c[nH]c2ccccc12	13.0	3.2*
CCn1cc(C(=O)O)c(=O)c2cc(F)c(N3CCN(C(=S)NC(=O)c4c(-c5ccccc5)noc4C)CC3)cc21	5.0	2.0*
N#C/C(=C/c1ccccc1)c1cccc(C#N)c1	10.0	110.2
CN(C)C1(CNC(=O)c2ccc3c(c2)SC2=NS(=O)(=O)CCN23)CCCCC1	-8.0	105.0
NC(=O)Cn1cc(F)c(=O)[nH]c1=O	15.0	90.0
COCCN1C(=O)/C(=C/c2cc(OC)c(O)cc2Br)SC1=S	-86.0	84.2
CC(C)(C)c1cc(C(c2ccccn2)N2CCCC2)cc(C(C)(C)C)c1O (stereo not given)	13.0	103.7
C(=N\OCc1cccc(CO/N=C/c2ccco2)c1)/c1ccco1	9.0	108.8
N#Cc1c(OCC(F)(F)F)ccc(C(N)=O)c1OCC(F)(F)F	/	114.2
SMILES	Sa helicase inh	Sa growth inh
Cc1ccc(C(=O)NC(C)C(C)(C)C)o1 (stereo not given)	-10.0	81.8
O=C(CCCc1c[nH]c2ccccc12)N1CCN(c2ccc(F)cc2)CC1	15.0	113.1
CSc1sc(C(=O)N/N=C/c2cccs2)c2c1C(O)CCC2 (stereo not given)	15.0	94.3
Cc1cc(C)n2nc(COc3ccccc3)nc2n1	-13.0	106.1
CC1CCCC(NC(=O)c2cccc3c2SCCC3=O)C1C (stereo not given)	31.0	80.4
Cc1cc(N2CCN(C)CC2)nc2ccc(NC(=S)NCc3ccco3)cc12	15.0	83.7
Cc1nc(-c2ccc3[nH]c(=O)oc3c2)cs1	18.0	-1.1*
Nc1c(C(=O)c2ccc(Cl)cc2)oc2nc(-c3ccco3)cc(-c3cccs3)c12	/	103.0
CN1CCN(c2ccc(Nc3ccnc4cc(Cl)ccc34)cc2Cl)CC1	6.0	98.2
O=S(=O)(c1ccc(NCC2CCCO2)nc1)N1CCC(Cc2ccccc2)CC1 (stereo not given)	16.0	98.8
O=C(O)CSc1nnc(NC2CCCCC2)s1	5.0	77.3
CC(C)(CC(=O)O)CC(=O)N1CCN(c2ccccn2)CC1	/	95.9
O=C(OCc1cccs1)c1ccc(-c2nc3ccccc3s2)s1	-13.0	102.6
C[C@H]1COc2c(N3CCN(C)CC3)c(F)cc3c(=O)c(C(=O)O)cn1c23	/	-0.5*
COc1ccc(OC)c(NC(=O)c2nc(S(=O)(=O)Cc3ccc(F)cc3)ncc2Cl)c1	/	-1.1*
COc1cc(OC)cc(C(=O)Nc2nc(-c3ccccc3)cs2)c1	-13.0	/
N=C1/C(=C2\Nc3ccccc3S2)CC(=O)N1CCc1ccccc1	-13.0	1.4*
COc1c(I)cc(Cl)c2cccnc12	/	87.7
Cc1nccc(-c2cccc(N/N=C(\C#N)S(=O)(=O)c3ccccn3)c2)n1	0.0	94.6
CN(C(=O)COC(=O)Cn1nnc(-c2ccccc2)n1)C1CCCCC1	-19.0	86.1
Cc1ccc(Nc2nc(C(=O)N(C)Cc3ccccc3)cs2)cc1	-7.0	131.2
O=C(Nc1c2c(nn1-c1cccc(Cl)c1)CS(=O)(=O)C2)c1ccc(S(=O)(=O)N2CCCC2)cc1	7.0	102.2
O=C(Cc1ccccc1)Oc1cccc2cccnc12	21.0	/
COc1cc2nc(N3CCN(c4cc(C)ccc4C)CC3)nc(N)c2cc1OC	-12.0	-0.7*
Cc1ccc(S(=O)(=O)N2CCc3cc(C(=O)Nc4ccc(C)c(C)c4)ccc32)cc1	/	91.5
CC[C@H]1OC(=O)[C@H](C)[C@@H](O[C@H]2C[C@@](C)(OC)[C@@H](O)[C@H](C)O2)[C@H](C)[C@@H](O[C@@H]2O[C@H](C)C[C@H](N(C)C)[C@H]2O)[C@](C)(O)C[C@@H](C)/C(=N\OCOCCOC)[C@H](C)[C@@H](O)[C@]1(C)O	/	0.1*

Assay outcomes (PubChem BioAssay)
